Neurite formation score data for 12 compounds are collected here from the supplement of paper PMC8047044.

Molecules are shown by their SMILES.

The test concerns Neuro-2a. As to the kind of experiment: neurite formation score, plate-normalized to DMSO control mean 5.04 (score (0-8 scale)); higher = more or longer neurites. Particulars: 0.1 µM. As to the method:
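Neuro-2a mouse neuroblastoma cells in PLL-coated 96-well plates were pre-treated for 1 h in DMEM(+) with each kinase inhibitor at 0.1 µM, then switched to serum-free DMEM(-) with inhibitor to induce neurite outgrowth and fixed about 2-3 h later. Three blinded observers scored neurite formation from 0 (no neurites) to 8 (long neurites on almost all cells).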
Compound `O=c1[nH]c2ccccc2n1C1CCN(Cc2ccc(-c3[nH]c4cc5ncnc5cc4nc3-c3ccccc3)cc2)CC1` [AKT inhibitor VIII] displayed a neurite formation score of 3.38.
As for `COC[C@H]1OC(=O)c2coc3c2[C@@]1(C)C1=C(C3=O)[C@@H]2CCC(=O)[C@@]2(C)C[C@H]1OC(C)=O` [Wortmannin], the figure is 4.58.
Turning to `O=c1[nH]c2ccc(Cl)cc2c(N[C@@H]2CN3CCC2CC3)c1-c1nc2ccccc2[nH]1`, the neurite formation score came out at 4.92.
As for `Cc1ccccc1-n1c(Cn2cnc3c(N)ncnc32)nc2cccc(C)c2c1=O`, the figure is 4.75.
In turn, `N#CC(C#N)=Cc1ccc(O)c(O)c1` displayed a neurite formation score of 5.38.
The figure for `COc1ccc(N(C(=O)Oc2c(C)cccc2C)c2ccnc(Nc3ccc(N4CCN(C)CC4)cc3)n2)c(OC)c1` is 5.08.
With `COc1cc([C@@H]2c3cc4c(cc3[C@H](O)[C@H]3COC(=O)[C@@H]23)OCO4)cc(OC)c1OC`, the neurite formation score came out at 2.38.
As for `CCN1CCN(C(=O)Cc2ccc(Nc3ncc(F)c(Nc4ccc(C(=O)Nc5ccccc5Cl)cc4)n3)cc2)CC1` [Aurora A Inhibitor I], the figure is 4.92; as for `COc1ccc2c(c[n+](C)c3c4cc5c(cc4ccc23)OCO5)c1OC` [Chelerythrine Chloride], 4.04; as for `CC(C)(C)c1cc(C=C(C#N)C#N)cc(C(C)(C)C)c1O` [Tyrphostin 9], 4.92.
On to `CC(C)(C)c1cc(C=C(C#N)C#N)cc(Br)c1O`, for which the neurite formation score turned out to be 5.04.
As for `Cn1cc(C2=C(c3cn(C4CCN(Cc5ccccn5)CC4)c4ccccc34)C(=O)NC2=O)c2ccccc21`, the figure is 2.38.
